The values below come from PubChem BioAssay (NCI).

Some test systems named below: SK-MEL-2 melanoma; EKVX NSCLC; SN12C renal; UO-31 renal; TK-10 renal; ACHN renal; CAKI-1 renal; A498 renal; CCRF-CEM leukemia; MOLT-4 leukemia; SR leukemia; RPMI-8226 leukemia; OVCAR-8 ovarian; OVCAR-5 ovarian; OVCAR-4 ovarian; SK-OV-3 ovarian; IGROV1 ovarian; OVCAR-3 ovarian; HS 578T breast; NCI/ADR-RES ovarian.
Experiment in all cases: NCI-60 one-dose screen, 48 h (100 = growth as untreated, 0 = no growth, -100 = all killed)
What all share (conditions): 10 µM unless noted

Molecules are shown by their SMILES. About 83,000 compounds went through this panel and 20% of them were active in at least one assay; those are over-represented in the sample as a whole.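 Cells were grown in 96-well plates and exposed to the test compound at a single concentration for 48 hours; results are reported as percent growth, with values below 10 considered active.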 Unmarked numbers belong to inactive results. The source made the active and inactive calls.

On to `Oc1ccc(C(c2ccc(O)cc2)c2ccc(Cl)cn2)cc1`, for which the growth in the assay on SK-MEL-2 melanoma was 72.7%; in the assay on EKVX NSCLC, 15.8%; with SN12C renal it was 6.15% (active); in the assay on UO-31 renal it was 64.8%; with TK-10 renal it was -3.31% (active); with ACHN renal it was 15.7%. For the same compound, the growth in the assay with CAKI-1 renal is 73.5%; with A498 renal, -1.72% (active); with CCRF-CEM leukemia it was 70.2%; in the assay with MOLT-4 leukemia it was 98.3%; with SR leukemia, 90%; with RPMI-8226 leukemia, 98.2%. Besides, the growth is -11.1% (active) in the assay on OVCAR-8 ovarian; 72.7% in the assay on OVCAR-5 ovarian; -14.8% (active) with OVCAR-4 ovarian; 86.8% with SK-OV-3 ovarian; 28.9% in the assay on IGROV1 ovarian; -34.5% (active) with OVCAR-3 ovarian. Besides, the values for the growth in the assay on HS 578T breast and in the assay on NCI/ADR-RES ovarian were -29.9% (active) and -36.1% (active), respectively.
For `C(CCCSC1=NCCN1)CCSC1=NCCN1`, the growth is 122% in the assay on SK-MEL-2 melanoma; 109% in the assay on EKVX NSCLC; 103% in the assay on SN12C renal; 80.3% with UO-31 renal; 122% in the assay with TK-10 renal; 100% in the assay on ACHN renal. The growth in the assay on CAKI-1 renal was 101%; with A498 renal, 103%; in the assay with CCRF-CEM leukemia, 101%; in the assay with MOLT-4 leukemia, 102%; with SR leukemia, 95.9%; with RPMI-8226 leukemia, 107%. The growth with OVCAR-8 ovarian is 98.4%; in the assay with OVCAR-5 ovarian it was 89.8%; with OVCAR-4 ovarian, 98.2%; in the assay on SK-OV-3 ovarian, 112%; with IGROV1 ovarian, 101%; in the assay on OVCAR-3 ovarian, 107%. In addition, the growth is 104% in the assay on HS 578T breast and 94.4% in the assay on NCI/ADR-RES ovarian.
For `O=C(/C=C/c1ccco1)Nc1ncc(Cc2ccc(F)cc2)s1`, the growth in the assay on SK-MEL-2 melanoma is 48.8%; with EKVX NSCLC, 29.1%; with SN12C renal, 28.5%; in the assay on UO-31 renal, 47.6%; in the assay on TK-10 renal it was 62.3%; with ACHN renal it was 40.2%. Moreover, the growth was 34.4% with CAKI-1 renal; 19.3% in the assay with A498 renal; 21.9% with CCRF-CEM leukemia; 20.9% in the assay with MOLT-4 leukemia; 16.1% in the assay with SR leukemia; 32.4% in the assay on RPMI-8226 leukemia. Also, the growth in the assay with OVCAR-8 ovarian was 22.2%; in the assay on OVCAR-5 ovarian it was 32.5%; in the assay on OVCAR-4 ovarian, 63.9%; in the assay with SK-OV-3 ovarian, 39.3%; in the assay with IGROV1 ovarian, 27.2%; in the assay with OVCAR-3 ovarian, -8.58% (active). Also, the growth is 11.3% with HS 578T breast and 0.377% (active) in the assay with NCI/ADR-RES ovarian.
Regarding `CCOC(=O)CC1CSC(N/N=C/c2ccc(O)cc2)=N1` (stereo not given), the growth is 95.1% in the assay with SK-MEL-2 melanoma; 103% in the assay with EKVX NSCLC; 105% with SN12C renal; 89.7% with UO-31 renal; 91.5% in the assay on TK-10 renal; 105% in the assay with ACHN renal. In addition, the growth was 94.6% in the assay with CAKI-1 renal; 108% in the assay on A498 renal; 115% in the assay with CCRF-CEM leukemia; 107% with MOLT-4 leukemia; 98.5% with SR leukemia; 104% in the assay with RPMI-8226 leukemia. Besides, the growth is 103% in the assay with OVCAR-8 ovarian; 100% in the assay on OVCAR-5 ovarian; 108% in the assay with OVCAR-4 ovarian; 88.8% in the assay on SK-OV-3 ovarian; 97.3% in the assay with IGROV1 ovarian; 110% in the assay with OVCAR-3 ovarian. The growth in the assay with HS 578T breast was 104%; with NCI/ADR-RES ovarian it was 108%.
Consider `O=C(Nc1ccccc1CNc1nc(Nc2ccc(OCCN3CCCC3)cc2)ncc1Cl)NC1CCCCC1`, for which the growth in the assay on SK-MEL-2 melanoma was 115%; in the assay on EKVX NSCLC, 95%; with SN12C renal, 88.1%; with UO-31 renal, 56.3%; with TK-10 renal, 116%; with ACHN renal it was 78.2%. Further, the growth in the assay with CAKI-1 renal is 94.3%; in the assay with A498 renal, 75.3%; in the assay with CCRF-CEM leukemia, 12%; in the assay on MOLT-4 leukemia it was 72.3%; in the assay with SR leukemia, 5.48% (active); in the assay with RPMI-8226 leukemia, 60.8%. Also, the growth with OVCAR-8 ovarian is 57.5%; in the assay with OVCAR-5 ovarian it was 114%; with OVCAR-4 ovarian, 46.6%; with SK-OV-3 ovarian, 104%; with IGROV1 ovarian it was 88.1%; in the assay on OVCAR-3 ovarian, 99.5%. For the same compound, the growth in the assay with HS 578T breast is 85.2%; with NCI/ADR-RES ovarian, 74%.
As to `COc1ccc(Cn2cc3c(c2)-c2oncc2CC3)cc1`, the growth with SK-MEL-2 melanoma is 68%; in the assay on EKVX NSCLC it was 66.3%; in the assay on SN12C renal, 77.8%; with UO-31 renal it was 68.2%; in the assay on TK-10 renal it was 101%; in the assay with ACHN renal, 99.2%. In addition, the growth is 64% in the assay on CAKI-1 renal; 57.7% in the assay on A498 renal; 35.2% with CCRF-CEM leukemia; 58% with MOLT-4 leukemia; 40.7% in the assay on SR leukemia; 48.9% in the assay on RPMI-8226 leukemia. Besides, the growth was 83.2% in the assay with OVCAR-8 ovarian; 83.9% with OVCAR-5 ovarian; 89.8% with OVCAR-4 ovarian; 67.1% with SK-OV-3 ovarian; 49.6% in the assay with IGROV1 ovarian; 108% in the assay with OVCAR-3 ovarian. For the same compound, the growth in the assay on HS 578T breast was 70.9%; in the assay with NCI/ADR-RES ovarian it was 33.7%.
In the case of `CN(C)CC1C(=O)O[C@H]2[C@H]1CC/C(COC(=O)NCc1ccc(Cn3c(=O)sn(CCCI)c3=O)cc1)=C\CC[C@@]1(C)O[C@@H]21` (stereo not given in full), the growth with SK-MEL-2 melanoma was 63.3%; in the assay on EKVX NSCLC it was 89.7%; in the assay with SN12C renal, 18.9%; with UO-31 renal, 1.41% (active); in the assay on TK-10 renal, -63.3% (active); with ACHN renal it was -48.8% (active). Besides, the growth is -63.8% (active) in the assay with CAKI-1 renal; 105% in the assay on A498 renal; -10.1% (active) in the assay with CCRF-CEM leukemia; -1.36% (active) in the assay on MOLT-4 leukemia; -28.6% (active) in the assay with SR leukemia; -29.7% (active) in the assay on RPMI-8226 leukemia. The growth in the assay with OVCAR-8 ovarian was -68.2% (active); in the assay with OVCAR-5 ovarian it was 105%; with OVCAR-4 ovarian it was 6.44% (active); with SK-OV-3 ovarian it was 99.5%; in the assay with IGROV1 ovarian, -81.8% (active); in the assay on OVCAR-3 ovarian, -96.4% (active). Also, the growth in the assay with HS 578T breast was 82.5%; in the assay on NCI/ADR-RES ovarian it was 98.8%.
On to `CCN1C(=O)N(CC)C2C1NN=c1s/c(=C\c3ccc(F)cc3)c(=O)n12` (stereo not given), for which the growth in the assay with SK-MEL-2 melanoma is 55.3%; in the assay with EKVX NSCLC, 56.3%; with SN12C renal, 31.5%; with UO-31 renal, 41.7%; with TK-10 renal it was 64.8%; in the assay on ACHN renal, 35.2%. Moreover, the growth in the assay on CAKI-1 renal was 33%; in the assay with A498 renal, 23.4%; in the assay on CCRF-CEM leukemia, 4.82% (active); in the assay with MOLT-4 leukemia, 14.3%; in the assay with SR leukemia it was 11.1%; in the assay with RPMI-8226 leukemia, 21.3%. Moreover, the growth in the assay with OVCAR-8 ovarian was 2.37% (active); with OVCAR-5 ovarian, 33.1%; in the assay on OVCAR-4 ovarian, 46.4%; in the assay with SK-OV-3 ovarian, 37.2%; with IGROV1 ovarian it was 23%; in the assay on OVCAR-3 ovarian it was -25.9% (active). Further, the growth is 12.4% with HS 578T breast and 1.08% (active) in the assay with NCI/ADR-RES ovarian.
